Screens: PubChem, several laboratories
Sampled rows, rich in hits. Any-hit rate of the full collection: about 22%.
Measles CPE: protection of cells from measles virus. 1.5% of 140,000 active. Measles virus-infected cells, CPE protection, absorbance. protection (pct of control), % at 4 µM; in the data active = protection mostly above about 24%, no sharp cut-off; inactive = mostly below about 26%
CYP2C9 inhib: blocks human cytochrome P450 2C9; AID 777; inhibition, % at 5 µM; 20% of 96,000 active; CYP2C9 Supersomes, luciferin-H conversion, luminescence;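 active = blocking of liver enzyme CYP2C9 beyond about 50% at 5 µM, limit read from the data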
CYP2C9 act: increases human cytochrome P450 2C9 activity; AID 1024; P11712; recombinant CYP2C9, luciferin-H conversion, luminescence; active compounds read high; factor 1 = untreated enzyme, 0 = blocked; 1.4% of 96,000 active; activation factor at 5 µM;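 active = activation factor of 2 or more for CYP2C9 at a 5 µM dose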
CYP2C19 inhib: human CYP2C19 inhibition. inhibition, % at 5 µM. CYP2C19 Supersomes, luciferin-H EGE luminescence, 30 min. 21% of 96,000 active. P33261. AID 778;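 active = CYP2C19 inhibition above a set limit at 5 µM in the primary screen, cut at about 50% in these data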
Target sequence (P33261 whole entry, looked up): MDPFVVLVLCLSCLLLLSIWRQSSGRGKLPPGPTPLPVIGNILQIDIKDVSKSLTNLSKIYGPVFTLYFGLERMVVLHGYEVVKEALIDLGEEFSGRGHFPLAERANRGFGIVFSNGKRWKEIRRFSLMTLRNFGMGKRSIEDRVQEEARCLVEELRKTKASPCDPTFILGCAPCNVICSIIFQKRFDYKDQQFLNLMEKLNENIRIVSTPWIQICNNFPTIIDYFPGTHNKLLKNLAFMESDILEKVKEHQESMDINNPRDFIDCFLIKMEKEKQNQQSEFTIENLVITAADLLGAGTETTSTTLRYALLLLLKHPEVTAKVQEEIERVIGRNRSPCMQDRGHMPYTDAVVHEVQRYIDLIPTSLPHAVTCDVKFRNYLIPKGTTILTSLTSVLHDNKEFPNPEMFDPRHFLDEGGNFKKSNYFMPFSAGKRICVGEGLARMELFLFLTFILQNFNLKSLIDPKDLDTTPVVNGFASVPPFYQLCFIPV
CYP2C19 activ: cytochrome P450 2C19 (human) activation | P33261 | recombinant CYP2C19, luciferin-H EGE luminescence; active compounds read high; 0 = fully inhibited enzyme, 1 = untreated enzyme | activation factor at 5 µM | 96,000 tested, under 10 active;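 active = activation factor of at least 2 at 5 µM in the primary screen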
A number is an active result.

Results for Cc1cc(S(=O)(=O)Nc2ccc(N(C)C)cc2)c(C)s1 ?
Measles CPE: inactive; CYP2C9 inhib: 99.6; CYP2C9 act: inactive; CYP2C19 inhib: 100.4; CYP2C19 activ: inactive

How did CCC(=O)c1ccc(OCC(O)CN2CCN(C(c3ccccc3)c3ccccc3)CC2)cc1 (centres undefined) do in these assays?
Measles CPE: inactive; CYP2C9 inhib: 67; CYP2C9 act: inactive; CYP2C19 inhib: inactive; CYP2C19 activ: inactive

How did CCC(C)(C(=O)NC1CCCC1)N(C(=O)c1cnccn1)c1c(C)n(C)n(-c2ccccc2)c1=O (centres undefined) do in these assays?
Measles CPE: inactive; CYP2C9 inhib: inactive; CYP2C9 act: inactive; CYP2C19 inhib: inactive; CYP2C19 activ: inactive

How did O=C(NNC(=O)C(c1ccccc1)c1ccccc1)c1cccs1 do in these assays?
Measles CPE: inactive; CYP2C9 inhib: 91; CYP2C9 act: inactive; CYP2C19 inhib: 56; CYP2C19 activ: inactive

How did CC(OC(=O)C(NC(=O)c1ccco1)C(C)C)C(=O)Nc1ncc(Cl)cc1Cl (centres undefined) do in these assays?
Measles CPE: inactive; CYP2C9 inhib: inactive; CYP2C9 act: inactive; CYP2C19 inhib: inactive; CYP2C19 activ: inactive

How did CCOC(=O)C1(C)NC(c2ccc(OC)cc2OC)C2C(=O)N(c3cccc(OC)c3)C(=O)C21 (centres undefined) do in these assays?
Measles CPE: inactive; CYP2C9 inhib: 83; CYP2C9 act: inactive; CYP2C19 inhib: 80; CYP2C19 activ: inactive

What do the screens show for `N#Cc1c(NC(=O)c2ccncc2)sc2c1CCC2`?
Measles CPE: inactive; CYP2C9 inhib: 53.3; CYP2C9 act: inactive; CYP2C19 inhib: 73.1; CYP2C19 activ: inactive

Results for COC(=O)c1coc(-c2ccc(C)cc2)c1C(=O)OC ?
Measles CPE: inactive; CYP2C9 inhib: 59; CYP2C9 act: inactive; CYP2C19 inhib: 79; CYP2C19 activ: inactive

Results for Cc1ccccc1N1CCN(C(=O)c2ccc(Oc3ccc(C(F)(F)F)cn3)cc2)CC1 ?
Measles CPE: inactive; CYP2C9 inhib: 75.9; CYP2C9 act: inactive; CYP2C19 inhib: inactive; CYP2C19 activ: inactive

What do the screens show for `NC(=O)CSc1nnc2n(-c3ccccc3)c(=O)c3c4c(sc3n12)CCCCC4`?
Measles CPE: inactive; CYP2C9 inhib: inactive; CYP2C9 act: inactive; CYP2C19 inhib: inactive; CYP2C19 activ: inactive

Results for COc1ccc(S(=O)(=O)Nc2cc(C(=O)NCCC(C)C)ccc2N2CCOCC2)cc1 ?
Measles CPE: inactive; CYP2C9 inhib: 61; CYP2C9 act: inactive; CYP2C19 inhib: inactive; CYP2C19 activ: inactive

How did Cc1cc(NO)nc(-c2ccc(Br)cc2)n1 do in these assays?
Measles CPE: inactive; CYP2C9 inhib: inactive; CYP2C9 act: inactive; CYP2C19 inhib: inactive; CYP2C19 activ: inactive

What do the screens show for `CCOC(=O)NC(c1ccccc1)C1CCCCC1=O` (centres undefined)?
Measles CPE: inactive; CYP2C9 inhib: inactive; CYP2C9 act: inactive; CYP2C19 inhib: inactive; CYP2C19 activ: inactive

What do the screens show for `O=C1c2ccccc2NC(c2ccc(O)cc2)N1Cc1ccco1` (centres undefined)?
Measles CPE: inactive; CYP2C9 inhib: 60; CYP2C9 act: inactive; CYP2C19 inhib: inactive; CYP2C19 activ: inactive

Results for CCCS(=O)(=O)NCCc1cc2ccc(OC)cc2[nH]c1=O ?
Measles CPE: inactive; CYP2C9 inhib: inactive; CYP2C9 act: inactive; CYP2C19 inhib: inactive; CYP2C19 activ: inactive

Results for Cc1ccc(S(=O)(=O)/N=c2\sccn2C)cc1 ?
Measles CPE: inactive; CYP2C9 inhib: inactive; CYP2C9 act: 2.2; CYP2C19 inhib: inactive; CYP2C19 activ: inactive

Results for COCCCNC(=S)NC1CCCCC1 ?
Measles CPE: inactive

Results for COC(=O)[C@@H]1C[C@]2(OC(=O)c3ccccc3)C=CC(=O)C[C@@H]2N1C(=O)OCc1ccccc1 ?
Measles CPE: inactive

How did CC(C)CN1C(=O)c2ccc(C(=O)Nc3ccccn3)cc2C1=O do in these assays?
CYP2C9 inhib: inactive; CYP2C9 act: inactive; CYP2C19 inhib: inactive; CYP2C19 activ: inactive

What do the screens show for `O=C(NN1C(=O)C2C3C=CC(C3)[C@H]2C1=O)c1cccnc1` (some centres undefined)?
Measles CPE: inactive

Results for CC(=O)C(=Nc1ccc(Cl)cc1Cl)NNc1cccc(Cl)c1 ?
Measles CPE: inactive; CYP2C9 inhib: 100; CYP2C9 act: inactive; CYP2C19 inhib: 99; CYP2C19 activ: inactive

Results for CSc1nsc(SCC(=O)Nc2nc3ccc(C)cc3s2)n1 ?
Measles CPE: inactive

How did CCN1C(=O)/C(=C\c2ccc(F)cc2)N=C1SCC(=O)NCc1ccco1 do in these assays?
Measles CPE: inactive

How did CCn1c(SCC(=O)c2cccs2)nnc1-c1ccco1 do in these assays?
Measles CPE: inactive; CYP2C9 inhib: inactive; CYP2C9 act: inactive; CYP2C19 inhib: 76.4; CYP2C19 activ: inactive

Results for O=C(c1ccc(F)cc1F)N1CCN(c2ncccn2)CC1 ?
Measles CPE: inactive; CYP2C9 inhib: inactive; CYP2C9 act: inactive; CYP2C19 inhib: inactive; CYP2C19 activ: inactive

Results for Cc1nc2c(n1C1CCCCC1)C(=O)c1ccccc1C2=O ?
Measles CPE: inactive; CYP2C9 inhib: 55; CYP2C9 act: inactive; CYP2C19 inhib: 81; CYP2C19 activ: inactive

What do the screens show for `CCN(CC)CCN1C(=O)c2ccccc2NC1c1cccc(F)c1` (centres undefined)?
Measles CPE: inactive; CYP2C9 inhib: inactive; CYP2C9 act: inactive; CYP2C19 inhib: inactive; CYP2C19 activ: inactive

How did Cc1ccc(-c2[nH]n3c(=O)c4c(nc3c2C)CCCC4)cc1 do in these assays?
Measles CPE: 31; CYP2C9 inhib: inactive; CYP2C9 act: inactive; CYP2C19 inhib: inactive; CYP2C19 activ: inactive

How did O=c1c2c(nc(NCCO)n1CC1CCCCC1)-c1ccccc1CC21CCCC1 do in these assays?
Measles CPE: inactive; CYP2C9 inhib: 100; CYP2C9 act: inactive; CYP2C19 inhib: 93; CYP2C19 activ: inactive

How did CCCCn1nnnc1NCc1cc(OC)c(OC)cc1OC do in these assays?
Measles CPE: inactive; CYP2C9 inhib: inactive; CYP2C9 act: inactive; CYP2C19 inhib: 60.7; CYP2C19 activ: inactive

What do the screens show for `Cc1ccc(S(=O)(=O)/N=C(\Nc2cc(C)on2)c2ccc(Cl)cc2)cc1`?
Measles CPE: inactive

What do the screens show for `Clc1ccccc1OCc1nnc(-c2ccccc2Br)o1`?
Measles CPE: inactive; CYP2C9 inhib: inactive; CYP2C9 act: 2.1; CYP2C19 inhib: inactive; CYP2C19 activ: inactive

What do the screens show for `O=C(CCC(=O)c1ccc(F)cc1)Nc1cccc(S(=O)(=O)Nc2cccc(Cl)c2)c1`?
Measles CPE: inactive

Results for Cc1ccc(C)c(N(C(=O)CCC(=O)Nc2cc(C)on2)C(C(=O)NC2CCCC2)c2ccco2)c1 (centres undefined) ?
Measles CPE: inactive; CYP2C9 inhib: inactive; CYP2C9 act: inactive; CYP2C19 inhib: 54; CYP2C19 activ: inactive

What do the screens show for `CN(C)c1nc2n(c(=S)n1)CCS2`?
Measles CPE: inactive; CYP2C9 inhib: inactive; CYP2C9 act: inactive; CYP2C19 inhib: inactive; CYP2C19 activ: inactive
